Here are results for 26 compounds from PubChem BioAssay (EPA / NIEHS).

Several values for one entry are separate records, joined by “and”; a condition that tells them apart may be missing. Equal entries are not always repeated. Some compounds were tested as several samples or in several runs, with calls that do not always agree. Activity calls are given as the source filed them. Rule for the calls: active = hit-call score of the fitted dose curve at least 0.9, where 1 is the maximum; inactive = score below 0.9.

Sequence of Signal transducer and activator of transcription 3 (Homo sapiens) (P40763 whole entry, looked up): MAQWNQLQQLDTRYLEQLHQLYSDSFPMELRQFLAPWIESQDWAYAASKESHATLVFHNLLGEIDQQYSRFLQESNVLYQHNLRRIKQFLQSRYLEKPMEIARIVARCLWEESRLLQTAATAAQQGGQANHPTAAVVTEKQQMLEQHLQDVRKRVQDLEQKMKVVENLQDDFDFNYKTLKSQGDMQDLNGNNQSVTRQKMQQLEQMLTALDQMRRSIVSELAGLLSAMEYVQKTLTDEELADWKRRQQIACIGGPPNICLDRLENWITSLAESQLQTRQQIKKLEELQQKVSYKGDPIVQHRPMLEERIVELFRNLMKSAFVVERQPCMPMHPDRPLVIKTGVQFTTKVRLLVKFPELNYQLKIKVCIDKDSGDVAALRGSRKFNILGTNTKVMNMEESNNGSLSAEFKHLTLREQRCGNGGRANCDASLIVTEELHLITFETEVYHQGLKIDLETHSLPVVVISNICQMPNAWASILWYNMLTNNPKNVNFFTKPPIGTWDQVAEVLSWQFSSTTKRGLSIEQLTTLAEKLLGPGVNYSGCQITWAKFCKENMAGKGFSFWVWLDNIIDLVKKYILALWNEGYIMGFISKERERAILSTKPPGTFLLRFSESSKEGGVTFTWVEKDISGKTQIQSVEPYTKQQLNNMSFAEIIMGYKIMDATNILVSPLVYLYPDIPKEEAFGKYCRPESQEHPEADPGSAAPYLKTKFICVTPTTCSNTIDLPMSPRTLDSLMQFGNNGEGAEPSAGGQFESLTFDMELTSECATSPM
Sequence of Transcription factor Sp1 (Homo sapiens) (P08047 whole entry, looked up): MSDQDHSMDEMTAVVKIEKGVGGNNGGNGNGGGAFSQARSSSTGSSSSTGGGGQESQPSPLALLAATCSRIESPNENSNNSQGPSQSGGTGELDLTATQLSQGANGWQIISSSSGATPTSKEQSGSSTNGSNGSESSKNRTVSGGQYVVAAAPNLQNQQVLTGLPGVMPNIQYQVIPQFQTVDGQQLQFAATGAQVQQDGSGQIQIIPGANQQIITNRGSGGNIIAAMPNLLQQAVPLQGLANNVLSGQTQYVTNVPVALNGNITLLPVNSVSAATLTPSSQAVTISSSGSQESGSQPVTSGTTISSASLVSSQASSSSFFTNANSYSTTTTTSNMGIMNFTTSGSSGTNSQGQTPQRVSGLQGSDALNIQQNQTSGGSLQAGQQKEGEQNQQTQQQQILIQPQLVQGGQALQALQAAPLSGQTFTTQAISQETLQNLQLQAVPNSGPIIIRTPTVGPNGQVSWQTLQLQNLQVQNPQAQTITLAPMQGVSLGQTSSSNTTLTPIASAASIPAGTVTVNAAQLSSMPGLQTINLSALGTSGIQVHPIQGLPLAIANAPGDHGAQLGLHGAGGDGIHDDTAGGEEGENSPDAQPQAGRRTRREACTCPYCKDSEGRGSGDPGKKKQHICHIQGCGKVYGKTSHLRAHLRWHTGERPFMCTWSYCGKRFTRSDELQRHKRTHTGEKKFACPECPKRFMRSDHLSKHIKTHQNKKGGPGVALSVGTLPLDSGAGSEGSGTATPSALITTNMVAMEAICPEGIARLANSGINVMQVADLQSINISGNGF

The target in one assay is Transcription factor Sp1 (Homo sapiens) (UniProt P08047). Put plainly: ATG_Sp1_CIS: Attagene CIS-FACTORIAL HepG2 Assay for human Specificity Protein 1 (Sp1) (AID 2282961). The conditions noted are these: HepG2 Sp1 cis-reporter transcription, actives raise or lower the signal. An outline of the steps:
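Cells: HepG2, transiently transfected with cis-regulated multiplexed reporters. Exposure: 24 h. Detection: reporter transcripts amplified, fluorescently labeled, restriction-digested and sized by capillary electrophoresis. Analysis: bidirectional fit relative to DMSO.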
What is called AC50 is the midpoint of the concentration-response curve, whichever way the signal moves. With `C=CCC1=C(C)C(OC(=O)C2C(C=C(C)C)C2(C)C)CC1=O` (stereo not given), the AC50 is 54.2 µM (active) [middle of 5 runs] and the call was inactive.

With `COC(=O)C=C(C)OP(=O)(OC)OC`, the result was inactive.

With `CC(C)C1(C)N=C(c2nc3ccccc3cc2C(=O)O)NC1=O` (stereo not given), the outcome was inactive.

For the compound `CCCN(CCC)c1c([N+](=O)[O-])cc(S(N)(=O)=O)cc1[N+](=O)[O-]`, the outcome was inactive.

Consider `CCc1nn(C)c(C(=O)NCc2ccc(C(C)(C)C)cc2)c1Cl`, for which the outcome was inactive.

Take `OC(c1ccc(Cl)cc1)(c1cncnc1)c1ccccc1Cl` (stereo not given): the concentration at half-maximal activity (AC50) was 12.6 µM (active) and the compound was called inactive.

Tested on in a further assay: not listed separately
As to the kind of experiment: ATG_SREBP_CIS: Attagene CIS-FACTORIAL HepG2 Assay for human Sterol Regulatory Element Binding (SREBP) (AID 2282962). The conditions noted are these: HepG2 Attagene cis-factorial SREBP reporter, mRNA; actives raise or lower the signal. The method in brief:
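Readout: fluorescent reporter-transcript peaks resolved by capillary electrophoresis after RT-PCR. Cells were human HepG2 carrying transfected cis-promoter reporter constructs, dosed for 24 h. Gain or loss of signal was fitted against DMSO controls.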
Regarding `COc1nc(NC(C)C)nc(NC(C)C)n1`, the result was inactive.

Turning to `Oc1ccccc1-c1ccccc1`, the AC50 is 150 µM (active) and the call was inactive.

Take `COc1nc(C)nc(NC(=O)NS(=O)(=O)c2ccccc2Cl)n1`: the outcome was inactive.

On to `CCOC(=O)CC(SP(=S)(OC)OC)C(=O)OCC` (stereo not given), for which the outcome was inactive.

`CCCCC(CC)COC(=O)c1ccccc1C(=O)OCC(CC)CCCC` (stereo not given): the result was inactive.

Take `COc1nc(C)nc(NC(=O)NS(=O)(=O)c2ccccc2CCC(F)(F)F)n1`: the compound was called inactive.

Turning to `COc1ccc(C(c2ccc(OC)cc2)C(Cl)(Cl)Cl)cc1`, the result was inactive.

Turning to `CNC(=S)S`, the result was inactive.

Turning to `COP(=S)(OC)Oc1nc(Cl)c(Cl)cc1Cl`, the AC50 is 32 µM (active).

On to `COC(=O)N(OC)c1ccccc1COc1ccn(-c2ccc(Cl)cc2)n1`, for which the outcome was inactive.

As to `N#Cc1nn(-c2c(Cl)cc(C(F)(F)F)cc2Cl)c(N)c1S(=O)C(F)(F)F` (stereo not given), the call was inactive.

As for `C=CCC1=C(C)[C@@H](OC(=O)[C@@H]2[C@@H](C=C(C)C)C2(C)C)CC1=O`, the outcome was inactive.

As for `CCCC1COC(Cn2cncn2)(c2ccc(Cl)cc2Cl)O1` (stereo not given), the AC50 was 15.9 µM (active) and the compound was classed as inactive.

As for `CO/C=C(/C(=O)OC)c1ccccc1Oc1cc(Oc2ccccc2C#N)ncn1`, the half-maximal activity concentration (AC50) is 32.4 µM (active) [middle of 4 runs] and the result was inactive.

`CON(C)C(=O)Nc1ccc(Cl)c(Cl)c1`: the compound was classed as inactive.

Regarding `CCCCNC(=O)n1c(NC(=O)OC)nc2ccccc21`, the result was inactive.

Turning to `CCCCOC(=O)c1ccccc1C(=O)OCCCC`, the AC50 was 75.8 µM (active) and the compound was classed as inactive.

Consider `COC(=O)c1ccccc1C(=O)OC`, for which the call was inactive.

`CCCCNC(=O)OCC#CI`: the call was inactive.

As for `CC(C)(C)c1ccc(CSc2cnn(C(C)(C)C)c(=O)c2Cl)cc1`, the call was inactive.

Take `C=CCC1=C(C)C(OC(=O)C2C(C=C(C)C)C2(C)C)CC1=O` (stereo not given): the call was inactive.

In the case of `COC(=O)C=C(C)OP(=O)(OC)OC`, the outcome was inactive.

`CC(C)C1(C)N=C(c2nc3ccccc3cc2C(=O)O)NC1=O` (stereo not given): the compound was called inactive.

Take `CCCN(CCC)c1c([N+](=O)[O-])cc(S(N)(=O)=O)cc1[N+](=O)[O-]`: the result was inactive.

With `CCc1nn(C)c(C(=O)NCc2ccc(C(C)(C)C)cc2)c1Cl`, the outcome was inactive.

Take `OC(c1ccc(Cl)cc1)(c1cncnc1)c1ccccc1Cl` (stereo not given): the compound was called inactive.

The next assay addresses Signal transducer and activator of transcription 3 (Homo sapiens) (UniProt P40763). As to the kind of experiment: ATG_STAT3_CIS: Attagene CIS-FACTORIAL HepG2 Assay for human Signal Transducer and Activator of Transcription 3 (STAT3) (AID 2282963). The settings on record: HepG2, Attagene cis-factorial STAT3 reporter transcription; actives raise or lower the signal. The method in brief: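 Uses human liver HepG2 transiently carrying cis-regulated reporter transcription units. Following 24 h dosing, reporter mRNA induction was detected by RT-PCR and capillary electrophoresis, analysed bidirectionally versus DMSO.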
Turning to `COc1nc(NC(C)C)nc(NC(C)C)n1`, the compound was called inactive.

For `Oc1ccccc1-c1ccccc1`, the call was inactive.

As for `COc1nc(C)nc(NC(=O)NS(=O)(=O)c2ccccc2Cl)n1`, the compound was classed as inactive.

Turning to `CCOC(=O)CC(SP(=S)(OC)OC)C(=O)OCC` (stereo not given), the call was inactive.

With `CCCCC(CC)COC(=O)c1ccccc1C(=O)OCC(CC)CCCC` (stereo not given), the compound was classed as inactive.

Take `COc1nc(C)nc(NC(=O)NS(=O)(=O)c2ccccc2CCC(F)(F)F)n1`: the outcome was inactive.

As for `COc1ccc(C(c2ccc(OC)cc2)C(Cl)(Cl)Cl)cc1`, the outcome was inactive.

As to `CNC(=S)S`, the call was inactive.

As to `COP(=S)(OC)Oc1nc(Cl)c(Cl)cc1Cl`, the call was inactive.

Take `COC(=O)N(OC)c1ccccc1COc1ccn(-c2ccc(Cl)cc2)n1`: the outcome was inactive.

`N#Cc1nn(-c2c(Cl)cc(C(F)(F)F)cc2Cl)c(N)c1S(=O)C(F)(F)F` (stereo not given): the call was inactive.

As for `C=CCC1=C(C)[C@@H](OC(=O)[C@@H]2[C@@H](C=C(C)C)C2(C)C)CC1=O`, the compound was classed as inactive.

In the case of `CCCC1COC(Cn2cncn2)(c2ccc(Cl)cc2Cl)O1` (stereo not given), the compound was called inactive.

With `CO/C=C(/C(=O)OC)c1ccccc1Oc1cc(Oc2ccccc2C#N)ncn1`, the result was inactive.

Regarding `CON(C)C(=O)Nc1ccc(Cl)c(Cl)c1`, the call was inactive.

As for `CCCCNC(=O)n1c(NC(=O)OC)nc2ccccc21`, the call was inactive.

As to `CCCCOC(=O)c1ccccc1C(=O)OCCCC`, the result was inactive.

As for `COC(=O)c1ccccc1C(=O)OC`, the compound was called inactive.

As for `CCCCNC(=O)OCC#CI`, the AC50 is 60.2 µM (active) and the result was inactive.

On to `CC(C)(C)c1ccc(CSc2cnn(C(C)(C)C)c(=O)c2Cl)cc1`, for which the result was inactive.

As for `C=CCC1=C(C)C(OC(=O)C2C(C=C(C)C)C2(C)C)CC1=O` (stereo not given), the result was inactive.

For `COC(=O)C=C(C)OP(=O)(OC)OC`, the compound was called inactive.

Consider `CC(C)C1(C)N=C(c2nc3ccccc3cc2C(=O)O)NC1=O` (stereo not given), for which the outcome was inactive.

`CCCN(CCC)c1c([N+](=O)[O-])cc(S(N)(=O)=O)cc1[N+](=O)[O-]`: the outcome was inactive.

`CCc1nn(C)c(C(=O)NCc2ccc(C(C)(C)C)cc2)c1Cl`: the compound was called inactive.

As to `OC(c1ccc(Cl)cc1)(c1cncnc1)c1ccccc1Cl` (stereo not given), the compound was classed as inactive.

Tested on in a further assay: not listed separately
As to the kind of experiment: ATG_TA_CIS: Attagene CIS-FACTORIAL HepG2 Assay for human TA Basal Promoter (AID 2282964). The conditions noted are these: HepG2 Attagene CIS-factorial TA basal promoter reporter; actives raise or lower the signal. The method in brief: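 Multiplexed mRNA reporter assay, HepG2, 24 h. Reporter cDNA amplified, 6-FAM primer-extended, HpaI-cut, CE-sized; DMSO = negative control and baseline.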
As to `COc1nc(NC(C)C)nc(NC(C)C)n1`, the call was inactive.

On to `Oc1ccccc1-c1ccccc1`, for which the outcome was inactive.

On to `COc1nc(C)nc(NC(=O)NS(=O)(=O)c2ccccc2Cl)n1`, for which the compound was classed as inactive.

For `CCOC(=O)CC(SP(=S)(OC)OC)C(=O)OCC` (stereo not given), the compound was called inactive.

On to `CCCCC(CC)COC(=O)c1ccccc1C(=O)OCC(CC)CCCC` (stereo not given), for which the compound was classed as inactive.

`COc1nc(C)nc(NC(=O)NS(=O)(=O)c2ccccc2CCC(F)(F)F)n1`: the result was inactive.

As to `COc1ccc(C(c2ccc(OC)cc2)C(Cl)(Cl)Cl)cc1`, the outcome was inactive.

For the compound `CNC(=S)S`, the result was inactive.

For `COP(=S)(OC)Oc1nc(Cl)c(Cl)cc1Cl`, the result was inactive.

On to `COC(=O)N(OC)c1ccccc1COc1ccn(-c2ccc(Cl)cc2)n1`, for which the call was inactive.

Take `N#Cc1nn(-c2c(Cl)cc(C(F)(F)F)cc2Cl)c(N)c1S(=O)C(F)(F)F` (stereo not given): the call was inactive.

`C=CCC1=C(C)[C@@H](OC(=O)[C@@H]2[C@@H](C=C(C)C)C2(C)C)CC1=O`: the compound was classed as inactive.

For the compound `CCCC1COC(Cn2cncn2)(c2ccc(Cl)cc2Cl)O1` (stereo not given), the AC50 is 50 µM (active) and the outcome was inactive.

On to `CO/C=C(/C(=O)OC)c1ccccc1Oc1cc(Oc2ccccc2C#N)ncn1`, for which the call was inactive.

For the compound `CON(C)C(=O)Nc1ccc(Cl)c(Cl)c1`, the result was inactive.

Regarding `CCCCNC(=O)n1c(NC(=O)OC)nc2ccccc21`, the call was inactive.

On to `CCCCOC(=O)c1ccccc1C(=O)OCCCC`, for which the AC50 was 39.8 µM (active) and the result was inactive.

Consider `COC(=O)c1ccccc1C(=O)OC`, for which the call was inactive.

For the compound `CCCCNC(=O)OCC#CI`, the half-maximal activity concentration (AC50) is 27.7 µM (active) and the compound was classed as inactive.

In the case of `CC(C)(C)c1ccc(CSc2cnn(C(C)(C)C)c(=O)c2Cl)cc1`, the result was inactive.

In the case of `C=CCC1=C(C)C(OC(=O)C2C(C=C(C)C)C2(C)C)CC1=O` (stereo not given), the AC50 was 30.9 µM (active) and 52.5 µM (active) and 74.7 µM (active); the call was inactive.

On to `COC(=O)C=C(C)OP(=O)(OC)OC`, for which the compound was called inactive.

With `CC(C)C1(C)N=C(c2nc3ccccc3cc2C(=O)O)NC1=O` (stereo not given), the call was inactive.

For the compound `CCCN(CCC)c1c([N+](=O)[O-])cc(S(N)(=O)=O)cc1[N+](=O)[O-]`, the result was inactive.

Turning to `CCc1nn(C)c(C(=O)NCc2ccc(C(C)(C)C)cc2)c1Cl`, the result was inactive.

As to `OC(c1ccc(Cl)cc1)(c1cncnc1)c1ccccc1Cl` (stereo not given), the outcome was inactive.
